The text below walks through data of PubChem BioAssay (EPA / NIEHS).

Inconclusive results are not listed. Calls of active or inactive are those of the source. Rule for the calls, unless noted: active = hit-call score of the fitted dose curve at least 0.9, where 1 is the maximum; inconclusive = response in the unintended direction; inactive = score below 0.9.

Assay [1] is described as follows: TOX21_p53_BLA_p2_viability: Viability Assessment in the Tox21 HCT-116 p53 Agonism Beta-lactamase Assay, Phase 2 (AID 2283591).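 Note: compound exposure lasted 16 h at 37 °C; actives lower the ATP signal meaning cytotoxicity.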 The essentials: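 HCT116 p53-bla cells, 4000/well, dosed after 5 h plating (217-fold dilution of DMSO stocks) and incubated 16 h at 37C. Viability taken as cellular ATP by CellTiter-Glo luminescence after 30 min RT; signal loss marks cytotoxicity.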

The target in assay [2] is Cellular tumor antigen p53 (Homo sapiens) (UniProt P04637). Kind of assay: TOX21_p53_BLA_p3_ratio: Tox21 HCT-116 p53 Agonism Beta-lactamase Assay, Ratio, Phase 3 (AID 2283596). The essentials:
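HCT116 p53-bla cells (4000/well) given compound in DMSO (217-fold dilution) after 5 h, incubated 16 h at 37C. CCF4-AM substrate 2 h at room temperature; 460/530 nm emission ratio, gain fitted against DMSO.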

For assay [3] the target is unchanged. Kind of assay: TOX21_p53_BLA_p5_ratio: Tox21 HCT-116 p53 Agonism Beta-lactamase Assay, Ratio, Phase 5 (AID 2283599). In short, it runs like this: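 HCT-116 p53-bla cells (4000/well) plated 5 h, dosed with compound (217-fold DMSO dilution) for 16 h at 37 C; CCF4-AM substrate 2 h at room temperature. Activity is the 460/530 nm emission ratio (405 nm excitation), fitted in gain-of-signal direction versus DMSO.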

The nature of assay [4]: TOX21_p53_BLA_p5_viability: Viability Assessment in the Tox21 HCT-116 p53 Agonism Beta-lactamase Assay, Phase 5 (AID 2283600). The essentials:
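4000 cells/well; 5 h pre-incubation; DMSO compounds pin-transferred, 217-fold dilution; 16 h, 37C/5% CO2; CCF4-AM 2 h RT; CellTiter-Glo 30 min RT; luminescence.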

A short description of assay [5]: TOX21_p53_BLA_p4_viability: Viability Assessment in the Tox21 HCT-116 p53 Agonism Beta-lactamase Assay, Phase 4 (AID 2283597).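 Note: hits lower the luminescence signal meaning cytotoxicity.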 The essentials:
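Cells plated, 5 h pre-incubation; DMSO compounds pinned (217-fold dilution); 16 h, 37C/5% CO2; CCF4-AM 2 h RT; CellTiter-Glo 30 min RT; luminescence read.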

Assay [6] concerns the target Cellular tumor antigen p53 (Homo sapiens) (UniProt P04637). The experiment in a line: TOX21_p53_BLA_p4_ratio: Tox21 HCT-116 p53 Agonism Beta-lactamase Assay, Ratio, Phase 4 (AID 2283601). The essentials:
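HCT-116 p53 beta-lactamase reporter cells (4000/well) preincubated 5 h, then compound (217-fold dilution of DMSO stock) for 16 h at 37C. CCF4-AM substrate added 2 h at room temperature; 460/530 nm emission ratio fitted upward versus DMSO.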

Assay [7] in a line: CCTE_Harrill_HTTr_Viability_MCF7: CCTE's 6-hour Cell Viability Assessment for the High-Throughput Transcriptomics (HTTr) Platform, in MCF-7 cells cultured in DMEM + 10% fetal bovine serum, Harrill Lab (AID 2284010; active = hit-call score of the fitted dose curve at least 0.9, where 1 is the maximum; inactive = score below 0.9). In short, it runs like this: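 MCF-7 cells in DMEM + 10% FBS, 384-well, exposed 6 h to an eight-point dilution series. Membrane integrity scored by high-content imaging of propidium iodide exclusion; bidirectional fit versus DMSO.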

Assay [8] in a line: CCTE_Harrill_HTTr_Apoptosis_MCF7: CCTE's 6-hour Apoptosis Assessment for the High-Throughput Transcriptomics (HTTr) Platform, in MCF-7 cells cultured in DMEM + 10% fetal bovine serum, Harrill Lab (AID 2284011; active = hit-call score of the fitted dose curve at least 0.9, where 1 is the maximum; inactive = score below 0.9). The essentials: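 MCF-7 (DMEM + 10% FBS), 384-well; 8-pt dilution series, 6 h chemical exposure; caspase-3/7 activation via CellEvent Caspase 3/7 Green, HCI; bidirectional fit vs DMSO.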

Assay [9] in a line: CCTE_Harrill_HTTr_CellCount_MCF7: CCTE's Cell Proliferation Assessment for the High-Throughput Transcriptomics (HTTr) Platform, Harrill Lab (AID 2284012).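 Note: cells exposed to compound for six hours; intended direction is loss of nuclei count meaning fewer cells.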 The essentials:
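MCF7 cells exposed 6 hours to an eight-point dilution series; Hoechst-stained nuclei counted by high-content imaging. Bidirectional curve fitting against DMSO baseline.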

Assay [10] concerns the target Estrogen receptor (Homo sapiens) (UniProt P03372). Kind of assay: CCTE_Deisenroth_AIME_96WELL_LUC_Active: CCTE's 96-well Estrogen Receptor Transactivation Assay with AIME metabolic competence (ERTA luciferase; metabolism positive), Deisenroth Lab (AID 2284023). In short, it runs like this: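 Chemicals pre-incubated 2 h with alginate-immobilized phenobarbital/beta-naphthoflavone-induced male Sprague Dawley rat liver S9, then medium transferred to VM7Luc4E2 cells for 24 h luciferase read-out. 10-point series 0.002 - 200 uM; fitted relative to 17beta-estradiol.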

Assay [11] shares this target. The experiment in a line: CCTE_Deisenroth_AIME_96WELL_LUC_Inactive: CCTE's 96-well Estrogen Receptor Transactivation Assay without AIME metabolic competence (ERTA luciferase; metabolism negative), Deisenroth Lab (AID 2284025). In short, it runs like this:
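VM7Luc4E2 breast cells, luciferase read 24 h after dosing with medium pre-incubated 2 h on alginate-water lids (metabolism negative). 10-point series 0.002–200 uM, single technical replicate, n≥4; fit relative to 17beta-estradiol.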

Assay [12] can be described thus: CCTE_Deisenroth_AIME_96WELL_CTox_Active: Cytotoxicity Assessment (CTOX) in CCTE's 96-well Estrogen Receptor Transactivation Assay with AIME metabolic competence (metabolism positive), Deisenroth Lab (AID 2284028). In short, it runs like this:
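Chemicals (0.002–200 uM) were first incubated 2 h with alginate-immobilized phenobarbital/beta-naphthoflavone-induced male rat liver S9; conditioned medium then went onto VM7Luc4E2 cells for 24 h, with viability read by protease-substrate fluorescence, fitted bidirectionally.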

Assay [13] is described as follows: CCTE_Deisenroth_AIME_96WELL_CTox_Inactive: Cytotoxicity Assessment (CTOX) in CCTE's 96-well Estrogen Receptor Transactivation Assay without AIME metabolic competence (metabolism negative), Deisenroth Lab (AID 2284029). In short, it runs like this: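 Chemicals (0.002 - 200 uM, 10 points) incubated 2 h with alginate-water microspheres (no S9), then medium moved onto VM7Luc4E2 cells for 24 h. Viability by protease-substrate cleavage to fluorescent probe; bidirectional fitting.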

Sequence of Cellular tumor antigen p53 (Homo sapiens) (P04637 whole entry, looked up): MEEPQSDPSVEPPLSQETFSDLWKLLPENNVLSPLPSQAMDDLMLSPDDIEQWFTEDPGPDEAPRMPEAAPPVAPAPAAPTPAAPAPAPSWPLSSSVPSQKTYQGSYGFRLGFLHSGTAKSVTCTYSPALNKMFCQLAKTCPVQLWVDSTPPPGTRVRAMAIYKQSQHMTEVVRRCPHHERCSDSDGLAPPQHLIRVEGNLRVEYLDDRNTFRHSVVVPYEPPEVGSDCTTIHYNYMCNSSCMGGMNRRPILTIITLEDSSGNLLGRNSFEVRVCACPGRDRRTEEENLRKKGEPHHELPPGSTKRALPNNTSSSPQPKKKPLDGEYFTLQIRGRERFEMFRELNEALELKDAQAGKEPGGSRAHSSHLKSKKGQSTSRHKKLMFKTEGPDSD
Sequence of Estrogen receptor (Homo sapiens) (P03372 whole entry, looked up): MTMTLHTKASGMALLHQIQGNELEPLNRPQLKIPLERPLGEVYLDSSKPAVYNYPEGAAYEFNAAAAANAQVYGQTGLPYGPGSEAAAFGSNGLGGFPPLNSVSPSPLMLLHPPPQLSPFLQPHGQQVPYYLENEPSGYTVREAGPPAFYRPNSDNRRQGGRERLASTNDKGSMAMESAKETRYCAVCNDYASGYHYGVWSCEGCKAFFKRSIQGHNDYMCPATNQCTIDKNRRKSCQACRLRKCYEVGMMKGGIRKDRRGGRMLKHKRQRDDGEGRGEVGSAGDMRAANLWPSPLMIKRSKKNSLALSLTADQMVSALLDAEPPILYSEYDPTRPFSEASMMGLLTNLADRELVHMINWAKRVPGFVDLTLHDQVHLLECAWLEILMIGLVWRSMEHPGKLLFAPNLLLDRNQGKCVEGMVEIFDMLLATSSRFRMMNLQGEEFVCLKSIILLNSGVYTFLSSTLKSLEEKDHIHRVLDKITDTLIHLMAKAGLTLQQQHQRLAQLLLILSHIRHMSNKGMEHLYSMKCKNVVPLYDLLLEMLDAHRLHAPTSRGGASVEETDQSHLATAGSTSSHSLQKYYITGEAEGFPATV

Regarding `CCCCC`, the molecule was called inactive in [1], in assay [2], in assay [3] and in assay [4].
`O=C(Nc1cccc2c(=O)cc(-c3nn[nH]n3)oc12)c1ccc(OCCCCc2ccccc2)cc1`: the call in assay [1], in assay [2], in assay [5] and in [4] was inactive.
With `NC(=O)NC(=O)Cc1ccccc1`, the call in assay [1], in [2], in [5], in [3] and in [6] was inactive.
Regarding `CCCCCCCCCCCCCCCCSCC(COC)COP(=O)([O-])OCC[N+](C)(C)C` (stereo unspecified), the result in [1], in assay [2], in assay [5] and in assay [6] was inactive.
As for `OCC1(CO)COCOC1`, the result in assay [1], in assay [2], in [3], in assay [4] and in assay [6] was inactive.
Turning to `ClC1=C(Cl)C1(Cl)Cl`, the outcome in [1], in assay [2], in [5], in [4] and in assay [6] was inactive.
Consider `O=C1OC(=O)c2ccccc21`, for which the outcome in assay [1], in assay [2], in assay [5], in assay [4] and in assay [6] was inactive.
On to `C=CC[N+]1([C@H]2C[C@H]3[C@@H]4CC[C@H]5C[C@H](OC(C)=O)[C@@H](N6CCCCC6)C[C@]5(C)[C@H]4CC[C@]3(C)[C@H]2OC(=O)CC)CCCCC1`, for which the molecule was called inactive in assay [1], in [2], in [5], in assay [4] and in assay [6].
`CC(C)CCCC(C)NC(C)C` (stereo unspecified): the call in assay [1], in [2] and in assay [3] was inactive.
Turning to `COC(=O)C(CN)c1c[nH]c2ccc(OC)cc12` (stereo unspecified), the molecule was called inactive in assay [1], in assay [2], in [3], in assay [4] and in assay [6].
As for `CC=CC1=C(C(=O)O)N2C(=O)[C@@H](NC(=O)[C@H](N)c3ccc(O)cc3)[C@H]2SC1`, the molecule was classed as inactive in assay [1], in assay [2], in assay [3], in [4] and in [6].
In the case of `CCCc1nc(C(C)(C)O)c(C(=O)OCc2oc(=O)oc2C)n1Cc1ccc(-c2ccccc2-c2nn[nH]n2)cc1`, the molecule was classed as inactive in [1], in assay [2] and in assay [3].
On to `O=C1OC(CN2CCOCC2)CN1N=Cc1ccc([N+](=O)[O-])o1` (stereo unspecified), for which the molecule was called inactive in assay [1], in [2], in [3], in assay [4] and in [6].
`Cc1ccc2c(c1)c1c3n2CCNC3CCC1` (stereo unspecified): the result in assay [1], in assay [2] and in [3] was inactive.
Take `CCO[Si](OCC)(OCC)OCC`: the result in assay [1], in assay [2], in [5], in [3] and in assay [6] was inactive.
Consider `CC[C@H](CC[C@@H](C)[C@H]1CC[C@H]2[C@@H]3CC=C4C[C@@H](O)CC[C@]4(C)[C@H]3CC[C@]12C)C(C)C`, for which the call in [1], in [2], in assay [5], in [3], in assay [4] and in [6] was inactive. The result in assay [7], in [8] and in [9] was inactive.
For the molecule `COCCOCCOCCOCCO`, the molecule was classed as inactive in assay [1], in assay [2], in assay [3] and in [6].
As to `Cc1cccc(Nc2ccncc2S(=O)(=O)NC(=O)NC(C)C)c1`, the result in assay [1], in assay [5], in [3], in assay [4] and in assay [6] was inactive.
On to `C(=C\c1ccccc1)/c1ccccc1`, for which the result in [1], in assay [2], in assay [4], in [12] and in assay [13] was inactive. Moreover, the AC50 was 18 µM (active) in [10] and 44.6 µM (active) in [11].
Turning to `O=CNNC=O`, the call in assay [1], in [2], in assay [3] and in assay [6] was inactive.
With `CC(C(=O)O)c1ccc(/C=C2\CCCCC2=O)cc1` (stereo unspecified), the result in assay [1], in assay [2], in assay [4] and in assay [6] was inactive.
As to `CC(C)CCCO`, the result in assay [1], in assay [2] and in assay [6] was inactive.
`COc1ccc2c(c1)c(CC(=O)OCC(=O)O)c(C)n2C(=O)c1ccc(Cl)cc1`: the call in [1] and in assay [5] was inactive.
For the molecule `COc1cc2nc(N3CCN(C(=O)C4CCCO4)CC3)nc(N)c2cc1OC` (stereo unspecified), the molecule was called inactive in assay [1], in assay [5], in [3], in assay [4] and in [6].
Turning to `CC[N+](C)(C)c1cccc(O)c1`, the molecule was classed as inactive in assay [1], in [2], in [3] and in assay [6].
Turning to `CCC(Cc1c(I)cc(I)c(O)c1I)C(=O)O` (stereo unspecified), the molecule was classed as inactive in [1], in assay [5] and in assay [3].
